High-throughput results from PubChem.
This is a sample that favours compounds with a hit; in the whole collection about 2.5% have one here.
GRK2 aptamer HTS – human GRK2 inhibition via aptamer displacement; bead flow cytometry, FAM-aptamer displacement from GRK2; inhibition of aptamer binding, % at 10 µM; P25098; AID 488847; actives 0.59% (n = 330,000);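 active means inhibition of aptamer binding above 40%, roughly 3 SD of noise, on plates passing a quality check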;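 further: median bead fluorescence of bound FAM aptamer so fluorescent compounds give negative values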
MEKK3 PB1 HTS – raises or lowers MEK5 binding to the human MEKK3 PB1 domain | Q99759 | bead-based flow cytometry, Alexa488-MEK5 binding to MEKK3; actives lie on both sides; 0 = blocked by unlabeled MEK5, 100 = vehicle | actives 1.4% (n = 290,000) | binding response (% of control), % at 10 µM;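 active means binding response more than 3 SD above or below the average of its plate-row segment, actives on both sides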;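 further: Alexa488 bead fluorescence after subtracting the streptavidin-only scavenger bead signal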
Target sequence (Q99759 whole entry, looked up, the tested form may be a part): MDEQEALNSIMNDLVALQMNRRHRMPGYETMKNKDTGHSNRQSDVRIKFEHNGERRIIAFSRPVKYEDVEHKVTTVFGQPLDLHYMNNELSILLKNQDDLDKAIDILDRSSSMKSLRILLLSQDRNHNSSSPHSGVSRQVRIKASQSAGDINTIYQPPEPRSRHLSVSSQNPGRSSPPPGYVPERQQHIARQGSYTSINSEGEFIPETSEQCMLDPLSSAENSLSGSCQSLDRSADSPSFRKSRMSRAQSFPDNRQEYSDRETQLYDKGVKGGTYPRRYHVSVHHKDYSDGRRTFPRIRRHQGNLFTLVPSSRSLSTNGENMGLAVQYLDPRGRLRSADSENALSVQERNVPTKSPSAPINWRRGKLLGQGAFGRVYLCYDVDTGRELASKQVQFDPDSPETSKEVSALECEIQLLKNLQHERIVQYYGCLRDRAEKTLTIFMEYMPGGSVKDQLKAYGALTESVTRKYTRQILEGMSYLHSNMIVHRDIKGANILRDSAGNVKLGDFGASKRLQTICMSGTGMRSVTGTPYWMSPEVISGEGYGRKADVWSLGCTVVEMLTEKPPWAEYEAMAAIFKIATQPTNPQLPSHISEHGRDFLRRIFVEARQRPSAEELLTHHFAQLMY
MEKK2wt PB1 HTS – raises or lowers MEK5 binding to wildtype human MEKK2 PB1 domain | Q9Y2U5 | bead flow cytometry, Alexa488-MEK5 binding to MEKK2 WT; actives lie on both sides | binding response (% of control), % at 10 µM | actives 1.1% (n = 290,000) | AID 1531; in the data active means binding response below about 67% or above about 130%
MEKK2 mut-MEK5 – signal of MEK5 binding to mutant human MEKK2 PB1 domain. bead flow cytometry, Alexa488-MEK5 binding to MEKK2 mutant. AID 1530. percent response, % at 10 µM. actives 0.35% (n = 290,000); in the data active means percent response above about 24%, passing the limit was not always enough
MEKK2wt confirm – raises or lowers MEK5 binding to wildtype human MEKK2, retest. bead flow cytometry, Alexa488-MEK5 binding to MEKK2 WT; actives lie on both sides. shares compounds with MEKK3 PB1 HTS. actives 2.4% (n = 5,900). binding response (% of control), % at 10 µM; in the data active means binding response below about 16% or above about 210%; inactive means in between
MEKK2mut-MEK5 – signal of MEK5 binding to mutant human MEKK2, retest; shares compounds with MEKK3 PB1 HTS; bead flow cytometry, Alexa488-MEK5 binding to MEKK2 mutant; percent response, % at 10 µM; actives 2% (n = 5,900); AID 1893; in the data active means percent response mostly above about 71%, no sharp cut-off; inactive means mostly below about 38%;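 further: higher means compound restores mutant binding toward wildtype level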
MEKK3 confirm – MEKK3-MEK5 PB1 inhibition, single concentration confirmation | shares compounds with MEKK3 PB1 HTS | bead flow cytometry, Alexa488-MEK5 binding to MEKK3; hits give low values | binding response (% of control), % at 10 µM | actives 1.8% (n = 5,900);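 active means binding response below 72% of control, or above a set upper limit, though filed actives all read lower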
Numbers stand for hits; [ ] = dose if it differs, or a comment.

Results for O=C(OCC(=O)N1CCN(Cc2ccccc2)CC1)c1ccc(Cl)cc1 ?
GRK2 aptamer HTS: inactive; MEKK3 PB1 HTS: 4.0[inhibitor]; MEKK2wt PB1 HTS: 6.0[inhibitor]; MEKK2 mut-MEK5: inactive; MEKK2wt confirm: inactive; MEKK2mut-MEK5: inactive; MEKK3 confirm: inactive

How did c1ccc2sc(N3CCOCC3)nc2c1 do in these assays?
GRK2 aptamer HTS: inactive; MEKK3 PB1 HTS: inactive; MEKK2wt PB1 HTS: inactive; MEKK2 mut-MEK5: inactive

What do the screens show for `Cc1ccc(NC(=O)CN(C)C(=S)NC2CC2)cc1`?
GRK2 aptamer HTS: inactive; MEKK3 PB1 HTS: inactive; MEKK2wt PB1 HTS: inactive; MEKK2 mut-MEK5: inactive

How did Cc1c(C(=O)NC2CCCc3ccccc32)oc2ccc(S(=O)(=O)N3CCOCC3)cc12 (stereo not drawn) do in these assays?
GRK2 aptamer HTS: inactive; MEKK3 PB1 HTS: 82[inhibitor]; MEKK2wt PB1 HTS: inactive; MEKK2 mut-MEK5: inactive; MEKK2wt confirm: inactive; MEKK2mut-MEK5: inactive; MEKK3 confirm: inactive

How did CCOC(=O)C1=C(C)NC(=O)NC1C1CC=CCC1 (stereo not drawn) do in these assays?
GRK2 aptamer HTS: inactive; MEKK3 PB1 HTS: inactive; MEKK2wt PB1 HTS: inactive; MEKK2 mut-MEK5: inactive

What do the screens show for `Cc1ccc2c(Cl)cc(Cl)c(OCC(=O)O)c2n1`?
GRK2 aptamer HTS: inactive; MEKK3 PB1 HTS: 129; MEKK2wt PB1 HTS: inactive; MEKK2 mut-MEK5: inactive; MEKK2wt confirm: inactive; MEKK2mut-MEK5: inactive; MEKK3 confirm: inactive

What do the screens show for `COc1ccc(/C=N/n2cnc3c([nH]c4ccc(C)cc43)c2=O)cc1CN1CCCC1`?
GRK2 aptamer HTS: inactive; MEKK3 PB1 HTS: 132.0; MEKK2wt PB1 HTS: 159.0; MEKK2 mut-MEK5: inactive; MEKK2wt confirm: inactive; MEKK2mut-MEK5: inactive; MEKK3 confirm: inactive

What do the screens show for `Cc1cccc(NC(=O)c2ccc(Cl)nc2)n1`?
GRK2 aptamer HTS: inactive; MEKK3 PB1 HTS: inactive; MEKK2wt PB1 HTS: inactive; MEKK2 mut-MEK5: inactive

How did O=C(Nc1ccc(F)c(Cl)c1)Nc1csc2ccccc12 do in these assays?
MEKK3 PB1 HTS: inactive; MEKK2wt PB1 HTS: 191.0; MEKK2 mut-MEK5: inactive; MEKK2wt confirm: inactive; MEKK2mut-MEK5: inactive; MEKK3 confirm: inactive

How did O=C(CN1CCCC(O)C1)N1c2ccccc2Sc2ccc(C(F)(F)F)cc21 (stereo not drawn) do in these assays?
GRK2 aptamer HTS: inactive; MEKK3 PB1 HTS: inactive; MEKK2wt PB1 HTS: inactive; MEKK2 mut-MEK5: inactive

How did COc1ccc(OC)c(S(=O)(=O)CC(O)CS(=O)(=O)c2ccccc2)c1 (stereo not drawn) do in these assays?
GRK2 aptamer HTS: inactive; MEKK3 PB1 HTS: inactive; MEKK2wt PB1 HTS: inactive; MEKK2 mut-MEK5: inactive

What do the screens show for `CCOC(=O)c1ccc(NC(=O)c2ccccc2[N+](=O)[O-])cc1`?
GRK2 aptamer HTS: inactive; MEKK3 PB1 HTS: inactive; MEKK2wt PB1 HTS: inactive; MEKK2 mut-MEK5: inactive

Results for C=CCNS(=O)(=O)c1cccc2cc(C(=O)O)c(O)cc12 ?
GRK2 aptamer HTS: inactive; MEKK3 PB1 HTS: 134; MEKK2wt PB1 HTS: 136; MEKK2 mut-MEK5: inactive; MEKK2wt confirm: inactive; MEKK2mut-MEK5: inactive; MEKK3 confirm: inactive

Results for CCc1ccc(N=CC23c4ccccc4C(c4ccccc42)C2C(=O)N(c4ccc(OC)cc4)C(=O)C23)cc1 (stereo not drawn) ?
GRK2 aptamer HTS: inactive; MEKK3 PB1 HTS: 81.0[inhibitor]; MEKK2wt PB1 HTS: inactive; MEKK2 mut-MEK5: inactive; MEKK2wt confirm: inactive; MEKK2mut-MEK5: inactive; MEKK3 confirm: inactive

What do the screens show for `Cc1oc2ccc(O)cc2c1C(=O)OC(C)C`?
GRK2 aptamer HTS: inactive; MEKK3 PB1 HTS: 80[inhibitor]; MEKK2wt PB1 HTS: inactive; MEKK2 mut-MEK5: inactive; MEKK2wt confirm: inactive; MEKK2mut-MEK5: inactive; MEKK3 confirm: inactive

How did O=C(CSc1ncnc2scc(-c3ccccc3)c12)Nc1ccc(C(=O)O)cc1 do in these assays?
GRK2 aptamer HTS: inactive; MEKK3 PB1 HTS: inactive; MEKK2wt PB1 HTS: inactive; MEKK2 mut-MEK5: inactive

What do the screens show for `COc1ccc(CN(C)CC(=O)Nc2cc(OC)c([N+](=O)[O-])cc2C)c(OC)c1`?
GRK2 aptamer HTS: inactive; MEKK3 PB1 HTS: 133; MEKK2wt PB1 HTS: inactive; MEKK2 mut-MEK5: inactive; MEKK2wt confirm: inactive; MEKK2mut-MEK5: inactive; MEKK3 confirm: inactive

How did c1ccc2nc3c(cc2c1)CCCCC3 do in these assays?
GRK2 aptamer HTS: inactive; MEKK3 PB1 HTS: inactive; MEKK2wt PB1 HTS: inactive; MEKK2 mut-MEK5: inactive

What do the screens show for `COc1ccc(/C=N/NC(=O)c2nc(-c3ccccc3)n(-c3ccccc3)n2)cc1OC`?
GRK2 aptamer HTS: inactive; MEKK3 PB1 HTS: 151; MEKK2wt PB1 HTS: inactive; MEKK2 mut-MEK5: inactive; MEKK2wt confirm: inactive; MEKK2mut-MEK5: inactive; MEKK3 confirm: inactive

What do the screens show for `O=C(c1nc2ccccn2c1CN1CCCC(c2nc3ccccc3o2)C1)N1CCCC1` (stereo not drawn)?
GRK2 aptamer HTS: inactive; MEKK3 PB1 HTS: inactive; MEKK2wt PB1 HTS: inactive; MEKK2 mut-MEK5: inactive

How did CN(C(=O)COC(=O)c1c2c(nc3ccccc13)CCCC2)c1c(N)n(Cc2ccccc2)c(=O)[nH]c1=O do in these assays?
GRK2 aptamer HTS: inactive

Results for O=C(c1cccc(-c2ccccc2F)c1)N1CC[C@@H](N2CCC(O)CC2)[C@H](O)C1 ?
GRK2 aptamer HTS: inactive; MEKK3 PB1 HTS: inactive; MEKK2wt PB1 HTS: inactive; MEKK2 mut-MEK5: inactive

What do the screens show for `CC(=O)Nc1cccc(C(=O)N2CCN(Cc3ccccc3)CC2)c1`?
GRK2 aptamer HTS: inactive; MEKK3 PB1 HTS: -1.0[inhibitor]; MEKK2wt PB1 HTS: -1.0[inhibitor]; MEKK2 mut-MEK5: inactive; MEKK2wt confirm: inactive; MEKK2mut-MEK5: inactive; MEKK3 confirm: inactive

What do the screens show for `Cn1nc(C(F)(F)F)c(-c2ccc(F)cc2)c1NC(=O)c1cccnc1`?
GRK2 aptamer HTS: inactive; MEKK3 PB1 HTS: 128; MEKK2wt PB1 HTS: inactive; MEKK2 mut-MEK5: inactive; MEKK2wt confirm: inactive; MEKK2mut-MEK5: inactive; MEKK3 confirm: inactive

Results for CS(=O)(=O)N1CCc2cc(C(=O)N3CCN(c4ccccc4)CC3)ccc21 ?
GRK2 aptamer HTS: inactive; MEKK3 PB1 HTS: inactive; MEKK2wt PB1 HTS: inactive; MEKK2 mut-MEK5: inactive

What do the screens show for `O=c1[nH]c(CN2CCN(S(=O)(=O)c3ccc(Cl)cc3)CC2)nc2cc(Cl)ccc12`?
GRK2 aptamer HTS: inactive; MEKK3 PB1 HTS: inactive; MEKK2wt PB1 HTS: inactive; MEKK2 mut-MEK5: inactive

Results for O=S(=O)(Nc1cc(C(F)(F)F)ccc1N1CCOCC1)c1ccccc1 ?
GRK2 aptamer HTS: inactive; MEKK3 PB1 HTS: inactive; MEKK2wt PB1 HTS: inactive; MEKK2 mut-MEK5: inactive

What do the screens show for `CCN(CC(=O)Nc1ccc2c(c1)OCCO2)C(=O)/C=C/c1ccc([N+](=O)[O-])cc1`?
GRK2 aptamer HTS: inactive

What do the screens show for `Cc1ccc(-n2c(SCC(=O)N3CC(=O)Nc4ccccc43)nc3ccccc3c2=O)cc1C`?
GRK2 aptamer HTS: inactive; MEKK3 PB1 HTS: 136; MEKK2wt PB1 HTS: inactive; MEKK2 mut-MEK5: inactive; MEKK2wt confirm: inactive; MEKK2mut-MEK5: inactive; MEKK3 confirm: inactive

What do the screens show for `S=C(NCCC(c1ccccc1)c1ccccc1)Nc1cccc(Cl)c1`?
GRK2 aptamer HTS: inactive; MEKK3 PB1 HTS: inactive; MEKK2wt PB1 HTS: 5.0; MEKK2 mut-MEK5: 32; MEKK2wt confirm: inactive; MEKK2mut-MEK5: inactive; MEKK3 confirm: inactive
